Bioassay records (PubChem)
IL1B secr inh: qHTS for Inhibitors of Inflammasome Signaling: IL-1-beta AlphaLISA Primary Screen. THP-1 LPS/ATP IL-1B secretion, AlphaLISA, 16 h; active compounds read low. activity change, % at 57.5 µM. 360,000 tested, 4.7% active; in the data active = activity change below about -50%; inconclusive = mostly about -30% to -49%; also: % is scaled to controls: 0 for no effect and ±100 for the full control effect
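THP-1 cells pretreated 1 hr with compounds (up to 57.5 uM final), then stimulated with LPS (250 ng/mL final) plus ATP (1.25 mM final); secreted IL-1B measured by AlphaLISA after 16 hr, decreased signal indicating inhibition.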
ATXN2 expr inh: Primary qHTS for Inhibitors of ATXN expression; Potency, µM (doses to about 57 µM), for inactives: top-dose activity change, negative = inhibition, hits mostly inhibitors; 360,000 tested, 0.72% active; AID 1745845, 2022; HEK-293 ATXN2-luciferase reporter, luminescence, 24 h; also: potency is read from the fitted curve at half-maximal effect; % is scaled to controls: 0 for no effect and ±100 for the full control effect; nearly all actives have a fitted effect of over 55% in size
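qHTS (up to 57 uM final) was run with 24 h compound exposure of reporter cells at 37 °C. Each well was multiplexed: SteadyGlo luminescence measured ATXN2-luciferase expression after a fluorogenic Gly-Phe-AFC viability readout (25 uM final).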
D3 ag: qHTS of D3 Dopamine Receptor Agonist: qHTS; D(3) dopamine receptor (Homo sapiens), P35462; D3R DiscoveRx beta-arrestin cells, luminescence, 90 min; max activation, %; 410,000 tested, 0.58% active; in the data active = max activation above about 30%; also: 0% is about no effect
Target sequence (P35462 whole entry, looked up): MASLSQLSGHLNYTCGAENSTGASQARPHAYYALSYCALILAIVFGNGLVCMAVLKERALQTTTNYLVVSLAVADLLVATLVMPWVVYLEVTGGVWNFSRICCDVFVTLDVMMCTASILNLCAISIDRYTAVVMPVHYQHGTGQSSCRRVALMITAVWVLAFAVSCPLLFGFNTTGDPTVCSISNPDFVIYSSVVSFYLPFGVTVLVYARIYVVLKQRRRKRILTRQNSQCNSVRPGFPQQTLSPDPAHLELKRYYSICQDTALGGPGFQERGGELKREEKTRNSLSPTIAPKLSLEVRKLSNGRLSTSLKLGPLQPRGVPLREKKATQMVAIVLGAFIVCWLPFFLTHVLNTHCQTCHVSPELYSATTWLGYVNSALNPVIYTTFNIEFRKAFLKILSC
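Agonist-mode cell screen: cells plated at 1500/well and incubated overnight at 37 °C, then exposed to library compounds for 90 min at 37 °C. Detection reagent was added for 30–60 min at room temperature, and luminescence was read.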
Integrin act MD: qHTS for Activators of Integrin-Mediated Alleviation for Muscular Dystrophy. alpha7betagal myoblasts, beta-gal FDG fluorescence, 48 h. Potency, µM (series often up to 38.3 µM), without a hit: top-dose activation, usual class: activators. 350,000 tested, 0.064% active. AID 624291, 2012;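 also: potency is read from the fitted curve at half-maximal effect; 100% = response of the positive control SU9516; nearly all actives have a fitted effect of over 60% in size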
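alpha7betagal+/- myoblasts (passage 13, 250/well) treated 48 h at 37C with compounds at 1:260 dilution of DMSO stock. Lysed, then beta-galactosidase activity read as FDG fluorescence (ex 480/em 540) after 30 min, with pre-read for autofluorescence.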
ATXN viability: Viability Counterscreen for Primary qHTS for Inhibitors of ATXN expression; 400,000 tested, 0.49% active; S2 cells (HEK-293 line with an ATXN2-luciferase reporter) viability, CellTiter-Fluor protease fluorescence, 24 h; Potency, µM (doses to about 56.7 µM), actives largely listed as cytotoxic; also: potency is read from the fitted curve at half-maximal effect; nearly all actives have a fitted effect of over 40% in size
DRD3 antagonist: qHTS of D3 Dopamine Receptor Antagonist: qHTS; D(3) dopamine receptor (Homo sapiens), P35462; D3R cells, DiscoveRx beta-arrestin luminescence, antagonist mode; active compounds read low; max response, negative = inhibition, %; 360,000 tested, 2.5% active; AID 652054, 2013; in the data active = max response below about -50%; inconclusive = no clear call, values can overlap the other calls; also: % is scaled to controls: 0 for no effect and ±100 for the full control effect
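Cells expressing the human receptor were seeded at 1500 cells/well, incubated overnight at 37 degrees C in 5% CO2, then exposed to library compounds with dopamine controls for 90 minutes at 37 degrees C before luminescent detection.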
Starred values were filed as active, the others as inactive; i = inactive; ? = inconclusive; . = not tested or not shown; [ ] = remark or other dose. Shown are actives, neighbours in structure and some others; about 7% of the full set was active somewhere. Unless noted, calls follow the shape of the dose curve; as a rule, active = well fitted curve in the direction sought with a large enough effect; inconclusive = small, poorly fitted or top-dose-only effect, or another doubt; inactive = no such curve, though single readings can be large; an effect the other way counts as inactive or inconclusive.

SMILES | IL1B secr inh | ATXN2 expr inh | D3 ag | Integrin act MD | ATXN viability | DRD3 antagonist
CC(C)(C)C(=O)NC(=S)Nc1ccc(Cc2ccncc2)cc1 | -64.8* | -26.7% | 0.9 | -18.5% | i | 13.2
CC(=O)Nc1ccc(NC(=O)C2(C)Cc3c(-c4ccccc4)ccnc3O2)cc1 (stereo not given) | -9.9 | -2.2% | -4.1 | . | i | -112.5*
Cc1ccc(C(=O)C2CCN(CC(=O)Nc3ccc4c(c3)OCCO4)CC2)cc1 | -7.0 | -16.2% | 0.0 | -30.3% | i | -69.6*
O=C1Nc2ccc([N+](=O)[O-])cc2OC1CCN1CCN(c2ccccc2)CC1 (stereo not given) | 23.7 | -27.8% | -23.5 | -24.1% | i | -50.8*
O=C(CN1CCCCC1)Nc1c2c(nc3ccccc13)N(c1ccccc1)CC2 | -80.7* | -34.5% | -1.9 | -57.7% | ? | 1.1
CC(C)C(=O)N1CCN(c2ccc(NC(=O)c3ccco3)cc2Cl)CC1 | -3.0 | 8.5% | 5.7 | -10.4% | ? | 9.5
COc1ccc([C@H]2CC(=O)C=C(c3ccccc3OC)C2)cc1OC | 6.5 | -23.2% | 3.9 | -14.4% | ? | 22.8
O=c1c2cnn(-c3ccccc3)c2nc(-c2ccco2)n1-c1ccccc1 | -55.5* | -28.3% | 1.3 | -15.7%[7.66 µM] | i | ?
Cc1ccc(N=Nc2c(N)n[nH]c2N)cc1 | -64.0* | 63.3% | -0.3 | 17.2% | i | ?
CCc1cccc2c1NC(=O)C21N2CCCC2C(C(=O)c2ccc3ccccc3c2)C12C(=O)Nc1ccccc12 (stereo not given) | -104.5* | 7.3% | 2.2 | 15.0% | ? | -17.2
Cc1cccc(N2CC(C)Cn3c2nc2c3c(=O)n(CC(=O)O)c(=O)n2C)c1 (stereo not given) | . | 3.4% | -13.3 | . | i | .
CCN(CC)CCOC(=O)c1ccc(NC(=O)CCNC(=O)Cn2ccc3ccccc3c2=O)cc1 | 8.5 | 5.7% | 0.3 | 0.3% | i | -64.1*
O=C(O)c1cn(-c2ccc(F)c(F)c2)c2c(F)c(F)c(F)c(F)c2c1=O | -96.4* | ? | 6.3 | -50.9% | i | 5.5
O=C(CSc1nnc2ccccn12)NCCN1C(=O)CSC1=O | 8.8 | 7.7% | -0.8 | -4.1% | i | -1.7
O=C(OCc1nnc(-c2ccccc2)o1)c1ccc(S(=O)(=O)NCc2ccco2)cc1 | 0.0 | 7.6% | -5.3 | 0.0% | i | -78.3*
OC(CN1CCN(c2ccccc2Cl)CC1)c1ccccc1 (stereo not given) | 7.9 | -8.5% | -2.3 | -37.3% | i | -84.3*
CCCCN(CCCC)S(=O)(=O)c1ccc(C(=O)Nc2nnc(CSC)o2)cc1 | 63.1 | ? | -0.2 | -51.0% | i | -113.1*
CN(C)CC(=O)N1c2ccccc2CCc2ccc(NC(=O)c3ccc(N)cc3)cc21 | -21.5 | 4.0% | 2.5 | 10.8% | i | 7.8
O=C(c1nc2ccccn2c1CNCCCn1nnc2ccccc21)N1CCOCC1 | 6.9 | . | 6.4 | 10.3% | ? | 22.0
COc1cc(C(=O)NC2CC3CCCC(C2)N3C2CC2)cc(OC)c1OC (stereo not given) | 0.3 | -3.9% | -5.4 | 5.2% | i | -10.7
O=C(c1cccc(S(=O)(=O)Nc2ccccc2Cl)c1)N1CCC1 | 6.8 | -0.4% | -3.8 | -23.9% | i | -58.7*
CCn1nnnc1SCC(=O)N1CCOCC1 | 1.9 | 1.7% | 2.0 | 15.9% | i | -2.6
C=CC[C@@H](CC(=O)N(CCO)Cc1ccccc1)C(=O)NC[C@@H](OC(=O)[C@@H](CC=C)Cc1ccc(F)cc1)c1ccccc1 | ? | ? | -10.1 | 20.0% | ? | 4.0
CCOc1ccc(Nc2ncnc3c2cnn3-c2ccc(F)cc2)cc1 | . | 4.3% | 6.7 | . | i | .
O=C(Nc1ccc(OC(=O)c2ccco2)cc1)c1ccco1 | -16.8 | 1.8% | 0.9 | 1.6% | i | -19.5
SMILES | IL1B secr inh | ATXN2 expr inh | D3 ag | Integrin act MD | ATXN viability | DRD3 antagonist
N#Cc1ccc(C(=O)N2CCC3CC2c2cc(N4CCCCC4)ccc23)cc1 (stereo not given) | 10.4 | -8.8% | -2.5 | -19.3% | i | 8.0
O=C(CSCc1ccccc1)N/N=C/c1ccccc1OCc1ccccc1 | ? | 11.3% | -3.7 | -20.2% | i | 2.3
CN(C)S(=O)(=O)c1cc(NC(=O)CSc2ncc(C(F)(F)F)cc2Cl)ccc1Cl | -81.6* | ? | 1.5 | 0.7% | ? | 14.2
COC(=O)c1ccc(CN2CCCC(C(=O)c3ccccc3OC)C2)cc1 (stereo not given) | 19.0 | -33.2% | -25.2 | -13.1% | i | -51.3*
CCCc1[nH]nc2c1C(CCC)C(C#N)=C(N)O2 (stereo not given) | 4.0 | 1.4% | 2.3 | -10.1% | i | -4.1
Nc1nc(NC(=O)c2ccc(F)cc2)ns1 | -72.7* | 1.8% | 4.2 | -1.4% | i | -4.6
C=CC#CC1(O)CC(C)[N+](C)(C)CC1C (stereo not given) | -22.1 | -10.9% | -30.1 | ? | i | ?
CC(Nc1nc(-c2ccc(F)cc2)cs1)c1nc2cc(Cl)c(N3CCCCC3)cc2n1CCOCCO (stereo not given) | -75.3* | ? | -5.5 | -34.0% | ? | 3.1
Cc1cc(C)c(OCC(O)CN2CCN(c3ccccn3)CC2)c(C)c1 (stereo not given) | -18.5 | -17.0% | 106.0* | 0.0% | i | 0.3
CCN1CCN(C(=S)Nc2ccc3nc(N4CCN(CC)CC4)cc(C)c3c2)CC1 | ? | -23.5% | -24.0 | -41.4% | i | 0.0
O=C(c1ccoc1)N1CCN(c2cc(-c3ccco3)nc3cc(-c4ccccc4)nn23)CC1 | -0.5 | 25.1µM* | 5.9 | -64.1% | ? | 78.3
COc1cc(OC)c2ccc(=O)oc2c1C(CCN1CCOCC1)c1ccc2c(c1)OCO2 (stereo not given) | -26.0 | -7.8% | -30.9 | -0.3% | 8.91µM* | 0.3
O=C(N/N=C/c1ccc(Br)s1)c1c[nH]c2ccccc12 | -80.6* | 18.7% | -20.9 | -1.8% | i | -54.7*
CC(=O)c1cc(NC(=O)c2cccc(C(F)(F)F)c2)c(=O)oc1/C=C/N(C)C | 37.4 | 0.8% | -0.5 | 8.5% | i | -8.5
COc1nc(NCCc2ccc(OC)c(OC)c2)nc(Nc2ccccc2)n1 | -81.2* | 7.6% | 20.9 | -27.8% | i | 7.6
CCOC(=O)C1(C(=O)OCC)NC(=O)CC1CC (stereo not given) | 0.4 | 2.4% | 3.6 | 7.8% | i | -4.7
Nc1ncnc2c1ncn2[C@@H]1O[C@H](CO)[C@@H](O)[C@@H]1O | -2.7 | -19.7% | 0.0 | . | i | 0.0
O=C(c1ccc(F)cc1)C1CCN(C(=S)Nc2ccccc2)CC1 | -4.5 | 0.7% | -9.3 | -14.0% | i | 10.2
O=c1c2ccccc2sn1-c1ccc(S(=O)(=O)N2CCCCC2)cc1 | -91.4* | 4.0% | -13.6 | -61.7% | ? | 8.8
O=C(N/N=C/c1ccc(O)c(O)c1)c1cccc(S(=O)(=O)N2CCCC2)c1 | 5.9 | -5.1% | -5.4 | 0.4% | i | -0.3
